Assay outcomes: PubChem BioAssay, several laboratories
ARNT TACC3 PPI = disruptors of human ARNT/TACC3 interaction | Q9Y6A5 | AlphaScreen His-ARNT PAS-B/GST-TACC3 binding, luminescence; TACC3 fragment carries E629A point mutation | inhibition, % at 9.99 µM | 390,000 compounds, 0.66% hits;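 active = mean inhibition of replicates at least 50% and at least half of replicates each reaching 50%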;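 also: 0% = complete ARNT plus TACC3 wells and 100% = ARNT alone without TACC3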
Bfl-1 A1 inh = inhibitors of the anti-apoptotic protein A1, read as caspase activation; MEF A1-2A-BIM cells, Caspase-Glo 3/7 luminescence, 3 h; percent of clofoctol response, vehicle zero; caspase activation, % (concentration not given with the values); 330,000 compounds, 0.066% hits; AID 2462;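 active = over half of replicate activation scores above 10%, or exactly half above 10 with the replicate mean above 10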
aDG glyco act = alpha-DG glycosylation activation; activation, % at 10 µM; 360,000 compounds, 0.22% hits; Pro5-aDG cells, alpha-DG glycosylation AlphaScreen (IIH6); 0% Pro5, 100% B10-LARGE cell signal; AID 624168;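 active = activation of at least 8% versus controls, or a plate z-score of at least 8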;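 also: Pro5 are CHO cells carrying HIG-tagged alpha-DG that lacks glycosylation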
SUMO Mot1 rescue = blocks SUMOylation pathway, rescuing yeast Mot1-301 growth; S. cerevisiae Mot1-301 growth rescue, ATP luminescence, 38.5C; percent above DMSO median, 100 means doubled; growth rescue, % at 18.8 µM; 320,000 compounds, 1% hits; AID 2716;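 active = every valid replicate shows activation above 250% relative to neutral control wells; inactive = the rest, any valid replicate at or below 250%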;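 also: OY570 slx delta 5 strain wells were the positive control but not used for scaling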
AI-2 QS mod = modulators of Vibrio harveyi AI-2 quorum sensing system; Vibrio harveyi JMH597 AI-2 luminescence/OD600 ratio, 9 h; stronger effect = lower value; strain lacks LuxN and CqsS sensors; 0 = neutral-control median; activity change, % at 7.5 µM; 300,000 compounds, 0.4% hits; in the data active = activity change below about -75%, passing the limit was not always enough;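 also: luminescence divided by OD600 gain over 9 h not by final OD600 alone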
Mot1 SUMO dose = inhibits SUMO pathway, affecting Mot1-301 yeast growth | shares compounds with SUMO Mot1 rescue | S. cerevisiae Mot1-301 galactose growth, ATP luminescence, 24 h; -100 = growth of slx-deleted rescue strain | growth activity, percent, % at 42 µM | 2,300 tested, under 10 active | AID 493004;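 active = Signal drops as the depositor expects, and the fitted half-maximal dose is no more than ten times the top valid tested dose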;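 also: more negative values mean stronger growth rescue toward the control strain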
* marks the source's active call; other numbers are inactive results; ? = inconclusive; nt = no result shown; + = active, no number; [ ] = another dose, or the depositor's remark. Shown are actives, neighbours in structure and some others; about 1.8% of the full set was active somewhere.

SMILES	ARNT TACC3 PPI	Bfl-1 A1 inh	aDG glyco act	SUMO Mot1 rescue	AI-2 QS mod	Mot1 SUMO dose
CCN(C(=O)Cn1nc(C)c([N+](=O)[O-])c1C)c1c(N)n(Cc2ccccc2)c(=O)[nH]c1=O	2	0	2	376*	24	1
Cc1cnc(C(=O)OC(C(=O)c2c[nH]c3ccccc23)c2ccccc2)cn1 (stereo not given)	2	?	0	533*	nt	0
CCOc1ccc(NC(=O)CCC(=O)N/N=C2\CCCc3ccccc32)cc1	-43	1	0	1	31	nt
Cc1ccc2c(c1)cc(CN(CCc1ccccc1)C(=O)N1CCOCC1)c1nnnn12	-5	1	0	0	11	nt
CCOc1ccccc1N(CC(=O)N/N=C(\C)c1cccc(Br)c1)S(C)(=O)=O	4	-1	0	4	5	nt
COCC(=O)N(C)C[C@H]1Oc2ncc(C#C[C@@H](C)O)cc2C(=O)N([C@H](C)CO)C[C@@H]1C	-7	nt	nt	nt	nt	nt
Cc1ccc(C(=O)NC(Cc2c[nH]c3ccccc23)C(=O)O)o1 (stereo not given)	2	-1	0	+	25	0
Cc1nnc(SCC(=O)NC(C)(C)C)n1NCc1ccc(Cl)cc1	-2	0	0	785*	22	0
CCCCN1C(=O)N(c2ccc(Cl)cc2)C(C)(O)CC1(C)C (stereo not given)	-1	0	0	-9	-2	nt
Cc1noc(C)c1S(=O)(=O)Nc1ccc2c(c1)C(=O)N([C@@H](C)CO)C[C@H](C)[C@H](CN(C)C(=O)Cc1ccccc1)OCCCC[C@@H](C)O2	-7	nt	nt	nt	nt	nt
O=C(COc1ccc(Br)cc1)Nc1nnc(C2CC2)s1	-6	-1	0	8	nt	nt
N#Cc1ccc(Oc2ccc(S(=O)(=O)N3CCCCC3)cn2)cc1	-11	0	0	764*	27	0
CN1CCN(CCCNC(=O)Cn2nc(-c3ccccc3)ccc2=O)CC1	-3	0	0	11	2	nt
CC(C)(C)c1ccc(C(=O)N2CCNCC2)cc1	1	0	0	-7	-3	nt
COC(=O)Nc1ccc(S(=O)(=O)N2CCCC(C(=O)NC3CCS(=O)(=O)C3)C2)cc1 (stereo not given)	1	0	0	387*	28	0
Cc1cccc(N2C(=O)C3CCCN3C2=S)c1 (stereo not given)	-9	0	0	9	32	nt
COC(CNC(=O)C1CCCN(S(=O)(=O)c2ccc3c(c2)oc(=O)n3C)C1)OC (stereo not given)	-1	-1	0	24	10	nt
COc1ccc(N(C(=O)c2ccncc2)S(=O)(=O)c2ccc(OC)c(OC)c2)cc1	nt	0	0	15	34	nt
C/C(=N\N=C(/N)SC1CC(=O)N(c2cccc(Cl)c2)C1=O)c1cccs1 (stereo not given)	7	0	0	374*	-11	-1
CC1(C)CNc2cc([N+](=O)[O-])ccc2S1	-25	0	0	810*	-4	2
Cc1cc(/C([O-])=C(/C(=S)Nc2ccccc2)[n+]2ccccc2)c(C)n1-c1ccccc1	21	0	0	69	27	nt
COCC(=O)n1nc(NCc2ccc(OC)cc2)nc1NCc1ccc(OC)cc1	-3	0	0	394*	10	0
CCC(NC(=O)c1ccccc1NC(=O)c1ccco1)C(=O)NC1CCCCC1 (stereo not given)	-4	0	0	381*	4	0
Cc1ccc(-n2c(-c3ccco3)nc3c(cnn3-c3ccc(C)cc3)c2=O)cc1	-6	1	0	734*	-3	0
O=Cc1coc2ccc3ccccc3c2c1=O	-2	0	0	77	-17	nt
SMILES	ARNT TACC3 PPI	Bfl-1 A1 inh	aDG glyco act	SUMO Mot1 rescue	AI-2 QS mod	Mot1 SUMO dose
O=C(COC(=O)CCCSc1nc2ccccc2[nH]1)Nc1cccc(F)c1	-3	0	0	386	17	nt
CCCCN(C)C(=O)c1cc2c(Cl)nc3ccccc3c2s1	-7	1	0	433*	0	0
O=C(OCc1nc2ccsc2c(=O)[nH]1)c1ccco1	9	-1	0	651*	-2	0
Cc1cc(C(=O)N/N=C/c2ccc3c(c2)OCO3)c2ccccc2n1	-15	1	0	856*	10	0
O=C(CCN1C(=O)c2ccccc2C1=O)Nc1cccc(S(=O)(=O)N2CCCCC2)c1	3	0	0	-22	3	nt
Cc1nc2ccccc2c2ncccc12	-2	1	0	613*	16	-1
COCCNC(=O)/C(C#N)=C/c1cn(CC(=O)NCc2ccco2)c2ccccc12	-5	1	0	3	33	nt
CC(=O)c1cccc(NC(=O)CNC(=O)c2sc3ccccc3c2Cl)c1	0	0	1	664*	13	1
Cc1ccc(-c2nn(-c3ccccc3)cc2/C=N/NC(=O)c2ccc(Br)o2)cc1	-5	-1	1	24	27	nt
COc1ccc(CCC(=O)NNC(=S)Nc2cccc(C(C)=O)c2)cc1	0	0	0	+	1	0
O=S(=O)(NCc1ccc(Cl)cc1)c1cnc[nH]1	-5	0	0	+	14	1
CCOC(=O)N1CCN(C(=O)c2ccc3ccccc3c2)CC1	-8	1	0	379*	22	0
O=C(C1CCCN(S(=O)(=O)c2cnc[nH]2)C1)N(CCc1ccccc1)Cc1ccccc1 (stereo not given)	-20	0	0	-14	27	nt
Cc1nnc(-c2ccccc2)nc1N1CCOCC1	1	0	0	12	1	nt
Cc1cc(C)cc(N2C(=O)CC(Sc3ncn[nH]3)C2=O)c1 (stereo not given)	-7	0	0	452*	15	-2
O=C(NCc1ccc2c(c1)OCO2)c1cc(COc2c(F)cccc2F)on1	1	0	0	6	-30	nt
CCn1nccc1C(=O)Nc1ccccc1OC	-7	1	0	747*	12	0
COc1ccc(S(=O)(=O)Nc2ccccc2)cc1	-10	2	0	-3	25	nt
Cc1cc([N+](=O)[O-])nn1CC(=O)NNC(=S)Nc1ccc([N+](=O)[O-])cc1	14	1	0	672*	1	0
Nc1ccc2ccccc2c1[N+](=O)[O-]	-10	nt	0	nt	nt	nt
CCOc1ccc(NS(=O)(=O)c2ccc(C(=O)N3CCCC(C)C3)cc2)cc1 (stereo not given)	-1	1	2	12	25	nt
